Experimental findings from PMC8136818, “Evolving origin-of-transfer sequences on staphylococcal conjugative and mobilizable plasmids—who’s mimicking whom?” are described below.

Common to all, as to conditions: protein: recombinant; tags: His6-TEV, cleaved; chain copies: 4
The target in experiment [1] is T1, SmpO45 (Staphylococcus aureus plasmid pWBG745, UniProt UPI0001BEA8D3 1-84).
T1 sequence: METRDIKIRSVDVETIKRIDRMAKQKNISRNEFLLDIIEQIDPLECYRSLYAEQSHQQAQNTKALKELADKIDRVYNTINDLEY
Kind of experiment: SPR (ReDCaT); 300 mM NaCl; 10 mM HEPES, 3 mM EDTA, 0.05% Tween 20, NaCl 150 mM (SmpO49 screens), 300 mM (SmpO45, SmpO408, SmpOUNa screens) or 250 mM (Table S4); pH and temperature not stated; protein 1 uM; high values mean tight binding. The gist of the method: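 Tag-cleaved protein, expressed in E. coli BL21(DE3)pLysS and purified by nickel-affinity and size-exclusion chromatography, was screened on a Biacore T200 SA chip by reusable DNA capture. OriT oligonucleotides were captured at 1 μM on Fc2, with a control linker on Fc1. Protein at 1 μM was injected at 30 μl/min (60 s contact, 60 s dissociation) in 10 mM HEPES, 300 mM NaCl, 3 mM EDTA, 0.05% Tween 20. DNA binding is reported as %Rmax.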

The target in experiment [2] is T1, SmpO45. Kind of experiment: SPR (ReDCaT); 250 mM NaCl; 10 mM HEPES, 3 mM EDTA, 0.05% Tween 20, NaCl 150 mM (SmpO49 screens), 300 mM (SmpO45, SmpO408, SmpOUNa screens) or 250 mM (Table S4); pH and temperature not stated; protein 1 uM; high values mean tight binding.
A further experiment deals with T2, SmpOUNa (plasmid pC02).
T2 chain: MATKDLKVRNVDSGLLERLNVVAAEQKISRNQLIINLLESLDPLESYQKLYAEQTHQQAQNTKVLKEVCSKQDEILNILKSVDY
The experiment is described as above.

In another experiment the target is T3, SmpO408 (Staphylococcus aureus M0408).
T3 chain: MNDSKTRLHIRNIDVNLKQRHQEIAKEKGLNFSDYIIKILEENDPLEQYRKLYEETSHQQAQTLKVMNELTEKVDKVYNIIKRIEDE
The description is as above.

The next experiment deals with T4, SmpOSep (Staphylococcus epidermidis VCU120).
T4 chain: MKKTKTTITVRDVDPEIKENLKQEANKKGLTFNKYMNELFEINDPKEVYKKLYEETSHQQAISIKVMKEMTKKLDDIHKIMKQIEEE
Described as above.

The next experiment deals with T5, SmpO49-F7K (Staphylococcus aureus plasmid pWBG749, UniProt UPI0001BEA96A 1-84, F7K).
T5 sequence: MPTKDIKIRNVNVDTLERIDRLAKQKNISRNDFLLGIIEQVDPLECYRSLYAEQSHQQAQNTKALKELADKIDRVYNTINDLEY
The experiment is described as above.

B1: ossA45-1 (dsDNA)
DNA 1: TTTGTGGGGTCACTTT
DNA 2: AAAGTGACCCCACAAA
With B1, the binding signal with SmpO45 [1] was 42.58 ± 0.128 %Rmax.

B2: ossB45 (dsDNA)
DNA 1: AATATGGGGTCATATT
DNA 2: AATATGACCCCATATT
Consider B2, for which the binding signal was found to be 21.6 %Rmax with SmpO45 [2]; 1.4 %Rmax with SmpOUNa; 0.9 %Rmax with SmpO408; 0.5 %Rmax in the experiment with SmpOSep; 26.1 %Rmax with SmpO49-F7K.

B3: ossA45-5 (dsDNA)
DNA 1: ATTGAGGGGTCACTTT
DNA 2: AAAGTGACCCCTCAAT
In the case of B3, in the experiment with SmpO45 [1], the binding signal turned out to be 13.5 ± 0.663 %Rmax.

B4: OT45.11 (dsDNA)
DNA 1: TATGGGGTCATATTTCCCTTATGCTCTTAC
DNA 2: GTAAGAGCATAAGGGAAATATGACCCCATA
On to B4, for which the binding signal with SmpO45 [1] amounted to 21.2 ± 1.26 %Rmax.

B5: ossB408 (dsDNA)
DNA 1: TAATAGGTGGCAAATT
DNA 2: AATTTGCCACCTATTA
As for B5, the binding signal with SmpO45 [2] turned out to be 0.4 %Rmax; in the experiment with SmpO408 it was 34.2 %Rmax.

B6: ossA45-12 (dsDNA)
DNA 1: ATTGTGGGGTCTCTTT
DNA 2: AAAGAGACCCCACAAT
As to B6, the binding signal in the experiment with SmpO45 [1] stood at 7.81 ± 0.57 %Rmax.

B7: OT45.9 (dsDNA)
DNA 1: TTGCCAGCCACCCCATAAAATATGGGGTCA
DNA 2: TGACCCCATATTTTATGGGGTGGCTGGCAA
Turning to B7, the binding signal with SmpO45 [1] turned out to be 0.769 ± 0.108 %Rmax.

B8: ossAUNa (dsDNA)
DNA 1: GTGACCCCCATAAGAT
DNA 2: ATCTTATGGGGGTCAC
For B8, the binding signal in the experiment with SmpO45 [2] worked out at 1.6 %Rmax; in the experiment with SmpOUNa it was 12.4 %Rmax; with SmpO408, 2.9 %Rmax; with SmpO49-F7K, 3.5 %Rmax.

B9: OT45.5 (dsDNA)
DNA 1: GGTCACTTTAAATTCTTTAAAACCCTTGAA
DNA 2: TTCAAGGGTTTTAAAGAATTTAAAGTGACC
B9: in the experiment with SmpO45 [1], the binding signal was found to be 17.8 ± 1.2 %Rmax.

B10: ossA45-4 (dsDNA)
DNA 1: ATTCTGGGGTCACTTT
DNA 2: AAAGTGACCCCAGAAT
Take B10: the binding signal in the experiment with SmpO45 [1] was found to be 33.4 ± 0.753 %Rmax.

B11: ossA45-10 (dsDNA)
DNA 1: ATTGTGGGGACACTTT
DNA 2: AAAGTGTCCCCACAAT
Turning to B11, the binding signal in the experiment with SmpO45 [1] was 6.42 ± 0.416 %Rmax.

B12: OT45.4 (dsDNA)
DNA 1: TTTATTGTGGGGTCACTTTAAATTCTTTAA
DNA 2: TTAAAGAATTTAAAGTGACCCCACAATAAA
With B12, the binding signal with SmpO45 [1] came out at 29.4 ± 1.33 %Rmax.

B13: ossA45-3 (dsDNA)
DNA 1: ATAGTGGGGTCACTTT
DNA 2: AAAGTGACCCCACTAT
In the case of B13, the binding signal with SmpO45 [1] is 31.73 ± 0.268 %Rmax.

B14: OT45.3 (dsDNA)
DNA 1: GACACTATAGTTTATTGTGGGGTCACTTTA
DNA 2: TAAAGTGACCCCACAATAAACTATAGTGTC
Take B14: in the experiment with SmpO45 [1], the binding signal stood at 29.5 ± 1.43 %Rmax.

B15: ossA45 (dsDNA)
DNA 1: ATTGTGGGGTCACTTT
DNA 2: AAAGTGACCCCACAAT
In the case of B15, the binding signal with SmpO45 [2] came to 37.5 %Rmax; in the experiment with SmpO45 [1], 36.5 ± 3.64 %Rmax; with SmpOUNa, 7.1 %Rmax; with SmpO408, 10.7 %Rmax; with SmpOSep, 2.9 %Rmax; with SmpO49-F7K, 31.3 %Rmax.

B16: ossA45 C11G (dsDNA)
DNA 1: ATTGTGGGGTGACTTT
DNA 2: AAAGTCACCCCACAAT
As to B16, the binding signal in the experiment with SmpO45 [1] was 0.641 ± 0.0361 %Rmax.

B17: ossBUNa (dsDNA)
DNA 1: AAAATGGGTACATATT
DNA 2: AATATGTACCCATTTT
As for B17, the binding signal with SmpO45 [2] came to 0.8 %Rmax; with SmpOSep, 1.5 %Rmax.

B18: ossA45-2 (dsDNA)
DNA 1: AATGTGGGGTCACTTT
DNA 2: AAAGTGACCCCACATT
For B18, the binding signal with SmpO45 [1] amounted to 32.56 ± 0.0519 %Rmax.

B19: ossA45-9 (dsDNA)
DNA 1: ATTGTGGGCTCACTTT
DNA 2: AAAGTGAGCCCACAAT
B19: the binding signal in the experiment with SmpO45 [1] was 0.616 ± 0.0355 %Rmax.

B20: OT45.10 (dsDNA)
DNA 1: CCCCATAAAATATGGGGTCATATTTCCCTT
DNA 2: AAGGGAAATATGACCCCATATTTTATGGGG
Take B20: the binding signal with SmpO45 [1] is 31.8 ± 2.19 %Rmax.
